# From PubChem BioAssay
# PINK1 modulator: PINK1 expression modulation; 410,000 compounds, 0.2% hits; PINK1 immunofluorescence, high-content cytometry, 24 h; AID 624263; Potency, µM (top dose mostly 76.6 µM), inactives show at the highest dose activation (PINK1 increase), usual class: activators; active = well fitted activation curve with a large enough effect; inconclusive = small, poorly fitted or top-dose-only effect; cell line not stated here; note: % of control where 0% means no effect; nearly all actives have a fitted effect of over 65% in size
#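 Compound titrations (5 concentrations, 24 h) on a stable cell line; DMSO and CCCP controls. Endpoint: fixed-cell PINK1 immunofluorescence with mitochondrial, cell and nuclear markers, scanned by microplate cytometer.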
# ClpP mod: qHTS Assay for Activators of ClpP. ATP-dependent Clp protease proteolytic subunit (Bacillus subtilis (strain 168)), P80244. purified B. subtilis ClpP, FRET peptide cleavage, 20 min. Potency, µM (doses to about 57.5 µM), without a hit: top-dose activity change, negative = active. 340,000 compounds, 1.9% hits; active = well fitted falling curve with a large enough effect; inconclusive = small, poorly fitted or top-dose-only effect; inactive = no such curve, though single readings can be large or run the other way; note: the source files actives as falling curves though it sought activators and does not explain the sign; nearly all actives have a fitted effect of over 65% in size
#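 ClpP 10 microg/mL final, pH 8 Tris/KCl buffer with BSA, glycerol, Tween-20; compound pinned in; FRET-FV substrate; RT 20 min; Ex320/Em430; ΔFRET vs ADEP 5.8 microM, DMSO, no enzyme.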
# Epigenetic reg: derepresses silenced GFP reporter in murine cells; murine LDR cells, GFP reporter derepression, 30 h; Potency, µM (highest dose often 53.9 µM), for inactives: at the highest dose GFP activation, usual class: activators; 280,000 compounds, 0.2% hits; AID 1865; note: % of control where 0% means no effect; nearly all actives have a fitted effect of over 60% in size
#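 Murine LDR cells carrying a silenced, genomically integrated CMV-driven GFP reporter were exposed to compound for 30 hours at 37 C. After PBS washes, GFP-positive cells (20–120 um objects) were counted by laser-scanning microplate cytometry.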
# Sfp PPTase inh: Sfp phosphopantetheinyl transferase inhibition. Q9F4F7. Biochemical Sfp PPTase activity, qHTS. Potency, µM, inactives show largest response in the series, negative = inhibition, actives largely listed as inhibitors. 310,000 compounds, 3.5% hits. AID 1490;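 note: the enzyme is Sfp with the accession as filed and its product quenches rhodamine fluorescence; 0% = enzyme reaction without inhibitor and -100% = no enzyme wells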
#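 Compounds were incubated with enzyme (final 15 nM) for 15 min at room temperature before substrate addition started the reaction. Fluorescence at 525 nm excitation, 598 nm emission was recorded immediately and after 30 minutes.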
# RORg inh: ROR gamma (mouse) transcription inhibition; AID 2551; 310,000 compounds, 5.4% hits; Potency, µM (highest dose often 53.6 µM), for inactives: at the top dose activity change, negative = inhibition, actives largely listed as inhibitors; Drosophila S2 Gal4-RORgamma UAS-luciferase reporter, 20 h; P51450; note: % is set by controls: 0 for no effect and ±100 for the full control effect; nearly all actives have a fitted effect of over 60% in size
# Target sequence (P51450 whole entry, looked up, the tested form may be a part): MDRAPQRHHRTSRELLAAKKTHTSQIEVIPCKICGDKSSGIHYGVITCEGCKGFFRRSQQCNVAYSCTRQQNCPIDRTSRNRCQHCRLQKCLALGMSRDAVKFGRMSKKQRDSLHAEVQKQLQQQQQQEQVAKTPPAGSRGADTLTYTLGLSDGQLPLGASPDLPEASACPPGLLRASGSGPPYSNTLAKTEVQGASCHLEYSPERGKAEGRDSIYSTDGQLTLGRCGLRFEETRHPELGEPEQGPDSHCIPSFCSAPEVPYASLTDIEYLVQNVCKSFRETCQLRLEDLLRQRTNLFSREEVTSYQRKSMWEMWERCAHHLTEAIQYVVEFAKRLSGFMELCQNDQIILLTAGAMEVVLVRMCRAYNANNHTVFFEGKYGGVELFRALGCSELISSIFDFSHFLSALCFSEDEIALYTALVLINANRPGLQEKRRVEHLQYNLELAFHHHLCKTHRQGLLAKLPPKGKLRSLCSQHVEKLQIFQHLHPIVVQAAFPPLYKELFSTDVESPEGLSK
#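 ROR gamma transcriptional activity was tracked as Gal4-UAS luciferase output in stably transfected Drosophila Schneider cells, with compound added 1 hr before 700 uM copper sulfate induction and a 20 hr ambient-temperature incubation.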
# VP16 counter: Gal4-VP16 reporter inhibition counter-screen; Drosophila S2 Gal4-VP16 UAS-luciferase, luminescence, 20 h; Potency, µM (doses to about 53.6 µM), inactives show top-dose activity, negative = inhibition, most hits filed as inhibitors; 310,000 compounds, 3.5% hits; AID 2546;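 note: Gal4-VP16 expression switched on by copper sulfate through the metallothionein promoter; % is set by controls: 0 for no effect and ±100 for the full control effect; nearly all actives have a fitted effect of over 50% in size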
# * hit, by the source's call; ? = inconclusive; . = no result given; [ ] = another dose, or the depositor's remark. This is a sample that favours compounds with a hit; in the whole collection about 8.1% have one here. Unless noted, calls come from the whole dose curve; as a rule, active = well fitted curve in the direction sought with a large enough effect; inconclusive = small, poorly fitted or top-dose-only effect, or another doubt; inactive = no such curve, though single readings can be large; an effect the other way counts as inactive or inconclusive. Potency is the fitted concentration of half-maximal effect.
SMILES,PINK1 modulator,ClpP mod,Epigenetic reg,Sfp PPTase inh,RORg inh,VP16 counter
OC1CCN(c2c3c(nc4cc(-c5cccc(F)c5)nn24)CCCC3)CC1,.,-22%,0%,0%,0%,6%
O=c1cc(-c2ccc(O)cc2)oc2cc(O[C@H]3OC(CO)C(O)C(O)C3O)cc(O)c12 (stereo partly drawn),.,.,-1%,6%,5%,28%
COc1ccc(O)c(C(=O)N2CCC3(CC2)c2ccccc2[C@@H](NC(=O)c2ccccn2)[C@@H]3OC)c1,0%,.,.,.,.,.
O=C(CN1CCCCC1)Nc1ccc(C(F)(F)F)cc1Cl,10%,.,0%,-16%,2%,0%
S=C(NCCc1ccccc1)Nc1ccc(N2CCCCC2)cc1,5%,-1%,.,5%,7.9µM*,?
COCCn1c(N)c(C(=O)OCc2ccccc2)c2nc3ccccc3nc21,2%,7.9µM*,-2%,-18%,?,14µM*
Cc1cc(=O)n2[nH]c(C)c(-c3ccc(Cl)cc3)c2n1,.,?,0%,2%,7.1µM*,16µM*
CCn1ccnc1CN1CCc2c([nH]c3ccccc23)C1C(C)(C)C (stereo not drawn),12%,.,-4%,3%,4.5µM*,?
CCCCSc1nc(O)c(C2OC(=O)c3c2ccc(OC)c3OC)c(=O)n1-c1ccccc1 (stereo not drawn),0%,-4%,2%,79µM*,-4%,0%
COc1ccccc1NC(=O)NCCc1ccccc1,0%,0%,.,8%,11%,-5%
Cc1ccccc1-c1cc2nc(-c3ccc([N+](=O)[O-])cc3)cc(=O)n2[nH]1,-3%,.,0%,-14%,-24%,-14%
O=C(N/N=C/c1c(Cl)cccc1Cl)c1ccc(F)cc1,6%[38.3 µM],0%,0%,13%,11µM*,-1%
N=C1/C(=C/c2cccn2-c2ccc([N+](=O)[O-])cc2)C(=O)N=C2SC=CN12,?,0%,-1%,-8%,8%,-12%
COc1ccc(CCn2c(=O)[nH]c3cc(C(=O)N4CCN(c5ccccc5)CC4)ccc3c2=O)cc1OC,8%,0%,2%,8%,18%,0%
CC1(C)CC(=O)C(C=Nc2cccnc2)=C(O)C1,-4%[38.3 µM],8%,-3%,-14%,-21%,-7%
COC(=O)CCC(=O)NC(=S)Nc1sc(C)c(C)c1C(N)=O,17%,0%,13%,-23%,29%,-1%
CCOC(=O)COc1ccc(/C=C(\C#N)c2nc3ccc(C)cc3[nH]2)cc1OC,-1%,12%,9%,.,.,.
Cn1c2c(c(=O)n(C)c1=O)[C@@]1(C(=O)Nc3ccccc31)C(C#N)=C(N)O2,0%,.,10%,-9%,20µM*,?
C=CC[n+]1cccc2cc(Br)ccc21,.,1%,.,.,.,.
N/C(=N\OC(=O)c1cccc2ccccc12)c1ccc(Br)cc1,6%,-21%,0%,?,10µM*,5µM*
CCOC(=O)C(=CN=C(N)Nc1nc2ccccc2o1)C(=O)OCC,5%,.,0%,-9%,7.1µM*,?
FC(F)(F)c1ccccc1NC(=S)NN=C1CCCCCC1,10%,.,-4%,-71%,4.5µM*,?
CCCc1cc(=O)[nH]c(-n2[nH]c3c(c2=O)CCCC3)n1,-1%,-10%,8%,?,2.2µM*,3.5µM*
Cc1ccc(C2Nc3ccc4ccccc4c3C3=C2C(=O)CC(C)(C)C3)o1 (stereo not drawn),-3%[38.3 µM],14µM*,0%,0%,21%,5%
COc1ccccc1CC(=O)Nc1cc2oc3ccccc3c2cc1OC,7%[38.3 µM],32µM*,-1%,?,-3%,-20%
Cc1ccc(SC(=O)c2c([N+](=O)[O-])c(C)nn2C)cc1,4%,.,22µM*,?,4µM*,3.5µM*
Cc1cc2nc3c(c(=O)n2[nH]1)CCCC3,-1%,-17%,-1%,12%,?,-1%
O=[N+]([O-])c1ccccc1-c1ccc(C(=S)N2CCN(c3ccccc3)CC2)o1,-1%,0%,1%,18µM*,-17%,6%
COc1cc(/C=N/Nc2nc(Nc3ccc(C)cc3)nc(-n3nc(C)cc3C)n2)cc(OC)c1OC,12%[38.3 µM],28µM*,1%,2%,-25%,?
